KCNQ2 inh – rat KCNQ2 potassium channel inhibitors, primary screen, cell-based, CHO-K1, FluxOR thallium flux, B-score | 1.1% of 310,000 active | B-score at 10 µM | Potassium voltage-gated channel subfamily KQT member 2 (Rattus norvegicus), O88943 | AID 2156, 2009 | 20 min; hits give low values;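 active means fluorescence ratio B-score at most minus 3 library SDs, with starting brightness B-score within 2 library SDs, cut at about -5.5 in these data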
Target sequence (O88943 whole entry, looked up): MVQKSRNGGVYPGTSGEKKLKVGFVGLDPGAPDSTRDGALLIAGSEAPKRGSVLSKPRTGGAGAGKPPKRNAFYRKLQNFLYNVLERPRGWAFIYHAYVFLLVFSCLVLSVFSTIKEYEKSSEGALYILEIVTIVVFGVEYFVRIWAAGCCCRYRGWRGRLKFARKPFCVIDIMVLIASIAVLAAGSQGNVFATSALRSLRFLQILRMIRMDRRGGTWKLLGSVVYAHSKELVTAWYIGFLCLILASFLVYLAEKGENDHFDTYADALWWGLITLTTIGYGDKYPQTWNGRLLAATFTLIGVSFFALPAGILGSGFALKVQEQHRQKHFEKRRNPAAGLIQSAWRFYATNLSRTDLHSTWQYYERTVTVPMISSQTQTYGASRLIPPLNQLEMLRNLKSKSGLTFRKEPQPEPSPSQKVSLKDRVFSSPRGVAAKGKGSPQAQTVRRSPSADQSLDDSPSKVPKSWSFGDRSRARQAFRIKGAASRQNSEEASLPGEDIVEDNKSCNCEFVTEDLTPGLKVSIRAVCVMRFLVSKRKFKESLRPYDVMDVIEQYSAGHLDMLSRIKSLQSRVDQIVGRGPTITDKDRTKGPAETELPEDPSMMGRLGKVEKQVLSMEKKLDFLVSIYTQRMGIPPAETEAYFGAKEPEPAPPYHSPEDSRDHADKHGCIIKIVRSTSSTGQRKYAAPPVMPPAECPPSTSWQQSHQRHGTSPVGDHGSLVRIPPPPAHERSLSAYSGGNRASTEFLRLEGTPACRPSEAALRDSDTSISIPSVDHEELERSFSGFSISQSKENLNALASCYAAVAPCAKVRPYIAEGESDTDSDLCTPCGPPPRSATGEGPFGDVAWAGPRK
KCNQ2 pot – potentiators of rat KCNQ2 potassium channel; CHO-K1 KCNQ2, FluxOR thallium flux fluorescence; hits give high values; AID 2239, 2010; 0.54% of 310,000 active; B-score at 10 µM;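 active means fluorescence ratio B-score at least 3 SD of library B-scores, with initial fluorescence B-score within 3 of them, cut at about 5.3 in these data; same plate scores as AID 2156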;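 further: B-score of peak minus minimum over baseline fluorescence ratio after K+ and Tl+ stimulus; positive B-score means potentiation of KCNQ2 with more thallium influx and brighter signal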
Kir21 confirm – mouse Kir2.1 channel blockers, retest, confirmation, cell-based, FluxOR thallium flux, duplicate. shares compounds with KCNQ2 pot. 41% of 2,300 active. Kir2.1-expressing cells, FluxOR thallium flux fluorescence; hits give low values. Tl flux remaining, % of negative control (hits give low values), % at 10 µM;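 active means Primary-screen hit whose thallium flux fell at least 3 control SD below untreated wells in both duplicates, with normal baseline fluorescence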
HEK293 Tl flux – alters thallium flux in parental HEK293 cells, Kir2.1 counter-screen. shares compounds with KCNQ2 pot. FluxOR thallium flux fluorescence; 0% = unstimulated blank wells. FluxOR signal as % of negative control (100 = no effect), % at 10 µM. 19% of 2,300 active. AID 2105;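 active means dye signal at least 3 control SD above or below untreated wells in both duplicates, raw fluorescence within 3, either direction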;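 further: percent is based on the flux ratio of peak minus minimum fluorescence over baseline F0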
CHO-K1 Tl ctr – nonspecific thallium flux increase in parental CHO-K1, confirmation, counter-screen for KCNQ2 potentiator project, cell-based, FluxOR thallium flux, duplicate | 43% of 1,200 active | shares compounds with KCNQ2 pot | AID 2282, 2010 | parental CHO-K1 cells, FluxOR thallium flux fluorescence; zero = vehicle mean+3SD, 100% = vehicle-minus-blank window | activity increase over 3SD of controls, % at 10 µM;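 active means signal rise of at least 3 SD above the untreated control mean, in both duplicate wells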;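 further: counter screen of KCNQ2 potentiator hits so any rise reflects channel-independent effects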
KCNQ1 pot spec – human KCNQ1 channel potentiation off-target, confirmation, selectivity assay for KCNQ2 potentiator project, cell-based, CHO, FluxOR thallium flux; CHO KCNQ1 stable, FluxOR thallium flux fluorescence; beyond 3SD, as % of vehicle-control signal; activation over 3SD threshold, % at 10 µM; 28% of 1,200 active; shares compounds with KCNQ2 pot;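 active means fluorescence ratio rise of at least 3 SD of vehicle wells above their mean, in both replicate wells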
KCNQ2 pot conf – rat KCNQ2 channel potentiators, confirmation, cell-based, CHO, FluxOR thallium flux, duplicate; CHO-KCNQ2 cells, FluxOR thallium flux fluorescence; potentiation, less the hit threshold, % at 10 µM; 68% of 1,200 active; AID 2287, 2010; shares compounds with KCNQ2 pot;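 active means fluorescence ratio rising 3 SD or more over the vehicle control mean in both replicates, plus primary screen hit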;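 further: peak minus minimum thallium fluorescence divided by baseline after K/Tl stimulus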
Kir21 spec – mouse Kir2.1 channel activation off-target, confirmation, selectivity assay for KCNQ2 potentiator project, cell-based, HEK293, FluxOR thallium flux; shares compounds with KCNQ2 pot; HEK293 Kir2.1, FluxOR thallium flux fluorescence; activity over 3SD threshold, % at 10 µM; 2% of 1,200 active; AID 2345, 2010;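 active means fluorescence ratio rise of at least 3 SD above the vehicle-control mean, seen in both replicates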
KCNQ2 W236L MoA – potentiators of retigabine-insensitive KCNQ2 W236L, mechanism study for KCNQ2 potentiator project, cell-based, rat KCNQ2 W236L, CHO, automated patch clamp. 10% of 940 active. shares compounds with KCNQ2 pot. current increase over 3SD of negative controls (%), hits give high values, % at 25 µM. automated patch clamp current;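 active means current increase at least 3 SD of the untreated controls above them in both duplicate recordings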
A number is an active result; - = inactive; . = not tested or not shown. Most compounds without a hit are left out; they make up all but 1.6% or so of the library.

SMILES | KCNQ2 inh | KCNQ2 pot | Kir21 confirm | HEK293 Tl flux | others
CCOc1ccc2[nH]c(=O)c(CN(Cc3cccs3)C(CC)c3nnnn3C(C)(C)CC)cc2c1 (centres undefined) | - | . | . | .
CC(=O)NC(CC(=O)N(Cc1ccccc1)c1cccc(C)c1)c1ccccc1 (centres undefined) | - | . | . | .
Cc1ccc(Cn2ncc3c(N4CCN(Cc5ccc(Cl)cc5)CC4)ncnc32)cc1 | - | . | . | .
CC(C)=CC(=O)Nc1c(C)cc(C)cc1Cl | - | 11 | - | - | CHO-K1 Tl ctr=-;KCNQ1 pot spec=-;KCNQ2 pot conf=28;Kir21 spec=-;KCNQ2 W236L MoA=-
O=C(c1ccc(Cl)cc1)N1CCc2c([nH]c3ccccc23)C1C(F)(F)F (centres undefined) | - | 8 | - | - | CHO-K1 Tl ctr=16;KCNQ1 pot spec=-;KCNQ2 pot conf=2.7;Kir21 spec=-;KCNQ2 W236L MoA=-
Cc1ccc(S(=O)(=O)NCCC(=O)NNC(=O)c2ccccc2O)cc1C | - | . | . | .
O=C(O)c1cc(-c2cccs2)nn1-c1cccc(Cl)c1 | - | 8.9 | - | - | CHO-K1 Tl ctr=16;KCNQ1 pot spec=28;KCNQ2 pot conf=-;Kir21 spec=-;KCNQ2 W236L MoA=-
CC(=O)c1cccc(NC(=O)CSc2nnnn2C2CCCC2)c1 | - | - | . | .
COC(=O)c1ccccc1N1CCS(=O)(=O)CC1 | - | . | . | .
COc1ccccc1NC(=O)C(=O)NNC(=O)COc1ccc2ccccc2c1 | - | 23 | - | - | CHO-K1 Tl ctr=41;KCNQ1 pot spec=-;KCNQ2 pot conf=28;Kir21 spec=-;KCNQ2 W236L MoA=-
COCCCNC(=O)CSc1nc2ccccc2c(=O)n1CCCN1CCCCC1 | - | - | . | .
CCN(CCNC(=O)c1ccc(C#N)cc1)c1cccc(C)c1 | - | . | . | .
CCOc1cc(CNn2cnnc2)cc(Br)c1OCC(=O)NC(C)(C)C | - | - | . | .
Cc1c(-c2ccccc2)sc2nc[nH]c(=S)c12 | - | 10 | - | - | CHO-K1 Tl ctr=-;KCNQ1 pot spec=-;KCNQ2 pot conf=6.5;Kir21 spec=-;KCNQ2 W236L MoA=-
COc1cc(C(=O)OCC(=O)NCCC2=CCCCC2)ccc1OCC(C)C | - | - | . | .
COc1ccc(-n2c(=O)c3c4c(sc3n(CC(=O)NCC3CCCO3)c2=O)CCCC4)c(OC)c1 (centres undefined) | - | . | . | .
O=CN1CCN(C(=O)CC(c2ccccc2)c2cc(Br)ccc2O)CC1 (centres undefined) | - | - | . | .
CCOc1ccc2c(c1)C(C)=CC(C)(C)N2S(=O)(=O)c1ccc(F)cc1 | - | . | . | .
COc1ccc(/C=C/c2nc(S(=O)(=O)c3ccccc3)c(N(C)C)o2)cc1 | - | - | . | .
O=c1c2ccc(Cl)cc2nc(-c2ccc([N+](=O)[O-])cc2)n1O | - | 14 | - | 304% | CHO-K1 Tl ctr=5.3;KCNQ1 pot spec=-;KCNQ2 pot conf=42;Kir21 spec=-;KCNQ2 W236L MoA=-
CCOC(=O)c1c(CSc2ccccc2)n(C)c2cc(Br)c(O)c(CN(C)C)c12 | - | . | . | .
CCCOc1cccc(-c2cc(C(=O)N/N=C/c3ccccn3)c3ccccc3n2)c1 | - | 5.5 | - | - | CHO-K1 Tl ctr=-;KCNQ1 pot spec=-;KCNQ2 pot conf=-;Kir21 spec=-
Cc1nc(SCC(=O)c2cccs2)c2oc3ccccc3c2n1 | - | 6 | - | - | CHO-K1 Tl ctr=-;KCNQ1 pot spec=-;KCNQ2 pot conf=-;Kir21 spec=-;KCNQ2 W236L MoA=-
CC(=O)Nc1ccc(NC(=O)CSc2ncc(C(=O)Nc3ccc(F)cc3)c(=O)n2C)cc1 | - | . | . | .
NC(=O)c1c(NC(=O)CN2CCN(S(=O)(=O)c3ccccc3)CC2)sc2c1CCC2 | - | - | . | .
SMILES | KCNQ2 inh | KCNQ2 pot | Kir21 confirm | HEK293 Tl flux | others
Cc1ccccc1OCC(=O)Nc1ccccc1N1CCOCC1 | -6.5 | - | 50% | -
O=C(NC1CCCC1)c1cc(-c2cccc(Cl)c2)on1 | - | . | . | .
O=C(COC(=O)CCSc1ccc(Cl)cc1)NCCc1ccccc1 | - | . | . | .
C=CCn1c(SCc2ccc(C#N)cc2)nnc1-c1cccc(Cl)c1 | - | . | 52.5% | 71.5%
O=C(NN1C(=O)C2C(c3ccccc3)C=CC(c3ccccc3)C2C1=O)c1ccncc1 (centres undefined) | - | 6.51 | - | - | CHO-K1 Tl ctr=-;KCNQ1 pot spec=-;KCNQ2 pot conf=72.5;Kir21 spec=-;KCNQ2 W236L MoA=-
Cc1ccc(S(=O)(=O)N(C)CC(=O)N2CC(C)OC(C)C2)cc1 (centres undefined) | - | . | . | .
COc1ccc(C(CNC(=O)Cc2cccs2)N(C)C)cc1 (centres undefined) | - | . | . | .
COc1ccc(N2CCN(C(=O)CN(c3ccc(OC)cc3)S(=O)(=O)c3ccccc3)CC2)cc1 | - | . | . | .
O=S(=O)(c1ccccc1F)N1CCCc2ccccc21 | - | - | 60% | -
COc1ccc(OCC(=O)Nn2c(-c3ccc(C)cc3)nc3ccccc3c2=O)cc1 | - | . | . | .
O=C(CSc1n[nH]c(=O)n1-c1ccccc1)N1CCOCC1 | - | . | . | .
O=C(/C=C/c1ccccc1)CC(O)(c1ccccc1)C(F)(F)F (centres undefined) | - | . | 62% | -
O=C(CC(c1ccccc1)c1cc(Br)ccc1O)NCc1ccco1 (centres undefined) | - | 18.3 | . | . | CHO-K1 Tl ctr=-;KCNQ1 pot spec=-;KCNQ2 pot conf=66.8;Kir21 spec=-;KCNQ2 W236L MoA=-
COCCOC(=O)/C(=C/c1ccc(OC(=O)c2ccccc2)cc1)C(C)=O | - | - | . | .
CC1=NN(C(N)=S)C(=O)C1N=Nc1ccc(Cl)cc1Cl (centres undefined) | - | 12.5 | - | - | CHO-K1 Tl ctr=-;KCNQ1 pot spec=-;KCNQ2 pot conf=-;Kir21 spec=-;KCNQ2 W236L MoA=-
Cc1cccc(NC(=O)c2c(O)c3ccccc3n(C)c2=O)c1 | - | . | . | .
O=C(CSc1nnc(NC(=O)c2c(F)cccc2Cl)s1)Nc1ccccc1F | - | - | . | .
COc1ccc(CN2CCN(Cc3ccc(CO)o3)CC2CCO)cc1C (centres undefined) | - | - | . | .
Cc1nn(C)cc1NC(=O)CC12CC3CC(CC(C3)C1)C2 | - | - | . | .
COc1ccc(/C=C2/SC(=S)N(NS(=O)(=O)c3ccc(C)cc3)C2=O)cc1 | - | - | . | .
CC(=O)c1cccc(NC(=O)COC(=O)c2ccccc2C)c1 | - | - | . | .
